From PubChem BioAssay (NCI)
Compounds without any hit were thinned out: in the full panel of roughly 83,000, 20% have a hit.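 96-well plates, one dose, 48 hours. Percent growth reported; active if below 10.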 Values without a mark were called inactive. Activity calls are given as the source filed them.

test system: SR leukemia; assay: NCI-60 one-dose screen, 48 h (100 = growth as untreated, 0 = no growth, -100 = all killed); settings: 10 µM unless noted

SMILES	growth
c1cc(C2=N[C@@H]3c4ccccc4C[C@@H]3O2)nc(C2=N[C@@H]3c4ccccc4C[C@@H]3O2)c1	101%
COC1=C(OC)C(=O)C(CCCCCCCCCC[P+](c2ccccc2)(c2ccccc2)c2ccccc2)=C(C)C1=O	-27% (active)
COc1ccc(-c2cc(-c3ccccc3)nc(SCCCC(=O)NO)n2)cc1OC	4.39% (active)
N=C(N)c1ccc(-c2cc(Cl)cc(Cl)c2)cn1	55%
C=C1CCC2C(C)(CO)C(O)CCC2(C)C1C/C=C1/C(=O)OCC1O/C=C/c1ccccc1 (configuration not stated)	27.6%
CCN(CC)CCC(CNc1ccnc2cc(Cl)ccc12)c1ccccc1 (configuration not stated)	20.5%
COc1ccc(-c2ccc(-c3ccc(C(=N)N)cn3)s2)cc1OC	63.1%
Cn1cnc2c(N3CCN(C(=O)OCc4ccc5c(Cl)cc(Cl)c(O)c5n4)CC3)nc(Cl)nc21	74.1%
C=C1CCC2C(C)(CO)C(O)CCC2(C)C1C/C=C1/C(=O)OCC1Oc1ccccc1C (configuration not stated)	50.7%
COc1ccc(S(=O)(=O)NCCCNc2nccc(-n3ccc4cccnc43)n2)cc1	90.7%
CCN(CC)CCC(CNc1ccnc2cc(Cl)ccc12)c1ccc(Cl)cc1 (configuration not stated)	-13.2% (active)
N=C(N)c1ccc(-c2ccc(-c3ccc(-c4cccs4)s3)s2)cc1	81.6%
CCCCCCN1CSC(=S)N(CCCCCC)C1	104%
O=C(NS(=O)(=O)c1ccccc1)n1cc(-c2ccncc2)c(-c2ccc(Cl)c(O)c2)n1	97.2%

test system: RPMI-8226 leukemia; assay: as above; settings: 10 µM unless noted

SMILES	growth
Cc1ccc(-c2cc3nc(C(Cl)Cl)nc(-c4ccccc4C)n3n2)cc1	48.1%
O=C(NNC(=O)N1c2ccccc2C=Cc2ccccc21)c1ccc2ccccc2c1	96.7%
CN(C[C@H]1Cc2c(cccc2N2CCN(Cc3ccccn3)CC2)CN1)[C@H]1CCCc2cccnc21	64.5%
CCCCCCCCC(C)OC(=O)c1nn(C(C)=O)c2ccccc12 (configuration not stated)	104%
OC(c1cc2cc(Br)ccc2c2cc(Br)ccc12)C1CCCCN1 (configuration not stated)	-38.9% (active)
O=C(NS(=O)(=O)c1ccc2ccccc2c1)n1cc(-c2ccncc2)c(-c2ccc(Cl)c(O)c2)n1	60.2%
Cc1cc(N)n(S(=O)(=O)c2oc(-c3ccccc3)nc2C#N)n1	75.9%
O=[N+]([O-])c1ccc(C(c2ccccc2)c2ccccc2)cc1	98.1%
CN(C)c1oc(C2OC2c2ccccc2)nc1C#N (configuration not stated)	98.3%
Cc1ccc(S(=O)(=O)NC(=O)n2cc(-c3ccncc3)c(-c3ccc(Cl)c(O)c3)n2)cc1	99.9%
CN(CCCCN(C[C@H]1Cc2ncccc2CN1)[C@H]1CCCc2cccnc21)C1CCC(F)(F)CC1	92.5%
Cc1cc(C2(c3cc(C)c(O)cc3C)OS(=O)(=O)c3ccccc32)c(C)cc1O	92.4%
CC1CN(c2oc(-c3ccccc3)nc2C#N)CC(C)O1 (configuration not stated)	104%
NC(=O)CCCN1C/C(=C\c2ccccc2)C(=O)c2ccccc21	101%
Cc1nc2ncccc2nc1Nc1ccc(S(=O)(=O)Nc2ccccn2)cc1	84.5%
COc1ccc(NC(=O)c2c(Nc3ccc(OC)cc3OC)n[nH]c2N)c(OC)c1	91%
CCOC(=O)c1cn2c3c(cc(C)cc3c1=O)C(=O)/C(=C/c1ccccc1)C2	110%
N=c1ccc2nc3ccc(N)cc3sc-2c1	30%
COC1=C(OC)C(=O)C(CCCCCCCCCC[P+](c2ccccc2)(c2ccccc2)c2ccccc2)=C(C)C1=O	-62.5% (active)
N=C(N)c1ccc(-c2cc(Cl)cc(Cl)c2)cn1	82.8%
Nc1cccc(-c2nc3sccn3c2-c2ccnc(NCCNS(=O)(=O)c3ccc(C(F)(F)F)cc3)n2)c1	61.7%
CCN(CC)CCC(CNc1ccnc2cc(Cl)ccc12)c1ccccc1 (configuration not stated)	59.3%
COc1ccc(-c2ccc(-c3ccc(C(=N)N)cn3)s2)cc1OC	89%
CCN(CC)CCC(CNc1ccnc2cc(Cl)ccc12)c1ccc(Cl)cc1 (configuration not stated)	-0.553% (active)
N=C(N)c1ccc(-c2ccc(-c3ccc(-c4cccs4)s3)s2)cc1	61%
COc1ccc(Nc2nn3c(C)cc(C)nc3c2C(=O)Nc2ccc(C)cc2)c(OC)c1	102%
CCCCCCN1CSC(=S)N(CCCCCC)C1	86.5%
O=C(NS(=O)(=O)c1ccccc1)n1cc(-c2ccncc2)c(-c2ccc(Cl)c(O)c2)n1	97.4%
